# Columns and labels:
# [1] = molecular target: Tyrosine-protein kinase Fyn (Homo sapiens) (UniProt P06241); details: at 1 µM
# [2] = molecular target: Tyrosine-protein kinase HCK (Homo sapiens) (UniProt P08631); details: at 0.1 µM
# [3] = molecular target: Tyrosine-protein kinase HCK (Homo sapiens) (UniProt P08631); details: at 1 µM
# [4] = molecular target: Insulin-like growth factor 1 receptor (Homo sapiens) (UniProt P08069); details: at 0.1 µM
# [5] = molecular target: Insulin-like growth factor 1 receptor (Homo sapiens) (UniProt P08069); details: at 1 µM
# [6] = molecular target: Insulin receptor (Homo sapiens) (UniProt P06213); details: at 0.1 µM
# [7] = molecular target: Insulin receptor (Homo sapiens) (UniProt P06213); details: at 1 µM
# [8] = molecular target: Insulin receptor-related protein (Homo sapiens) (UniProt P14616); details: at 0.1 µM
# [9] = molecular target: Insulin receptor-related protein (Homo sapiens) (UniProt P14616); details: at 1 µM
# [10] = molecular target: T1, Tyrosine-protein kinase ITK/TSK (Homo sapiens) (UniProt Q08881); details: at 0.1 µM
# T1 sequence (whole entry): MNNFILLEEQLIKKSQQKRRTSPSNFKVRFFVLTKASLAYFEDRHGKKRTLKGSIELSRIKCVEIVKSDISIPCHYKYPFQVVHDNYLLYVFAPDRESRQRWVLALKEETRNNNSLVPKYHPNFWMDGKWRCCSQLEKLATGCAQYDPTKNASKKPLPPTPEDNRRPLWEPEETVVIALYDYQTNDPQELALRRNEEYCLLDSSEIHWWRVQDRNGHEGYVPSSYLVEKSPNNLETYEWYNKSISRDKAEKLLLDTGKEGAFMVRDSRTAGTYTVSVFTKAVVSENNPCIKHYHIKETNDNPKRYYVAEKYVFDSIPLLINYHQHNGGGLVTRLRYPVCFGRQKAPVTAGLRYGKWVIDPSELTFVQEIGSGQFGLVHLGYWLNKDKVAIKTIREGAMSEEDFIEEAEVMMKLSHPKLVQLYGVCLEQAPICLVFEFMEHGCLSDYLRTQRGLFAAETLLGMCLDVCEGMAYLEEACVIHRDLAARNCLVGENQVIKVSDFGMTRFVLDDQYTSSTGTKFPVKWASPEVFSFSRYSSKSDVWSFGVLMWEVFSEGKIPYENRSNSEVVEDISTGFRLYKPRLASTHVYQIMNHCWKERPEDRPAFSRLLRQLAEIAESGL
# [11] = molecular target: T1, Tyrosine-protein kinase ITK/TSK (Homo sapiens); details: at 1 µM
# [12] = molecular target: Tyrosine-protein kinase JAK1 (Homo sapiens) (UniProt P23458); details: at 0.1 µM
# [13] = molecular target: Tyrosine-protein kinase JAK1 (Homo sapiens) (UniProt P23458); details: at 1 µM
# [14] = molecular target: Tyrosine-protein kinase JAK2 (Homo sapiens) (UniProt O60674); details: at 0.1 µM
# Sequence of Tyrosine-protein kinase JAK2 (Homo sapiens) (O60674 whole entry): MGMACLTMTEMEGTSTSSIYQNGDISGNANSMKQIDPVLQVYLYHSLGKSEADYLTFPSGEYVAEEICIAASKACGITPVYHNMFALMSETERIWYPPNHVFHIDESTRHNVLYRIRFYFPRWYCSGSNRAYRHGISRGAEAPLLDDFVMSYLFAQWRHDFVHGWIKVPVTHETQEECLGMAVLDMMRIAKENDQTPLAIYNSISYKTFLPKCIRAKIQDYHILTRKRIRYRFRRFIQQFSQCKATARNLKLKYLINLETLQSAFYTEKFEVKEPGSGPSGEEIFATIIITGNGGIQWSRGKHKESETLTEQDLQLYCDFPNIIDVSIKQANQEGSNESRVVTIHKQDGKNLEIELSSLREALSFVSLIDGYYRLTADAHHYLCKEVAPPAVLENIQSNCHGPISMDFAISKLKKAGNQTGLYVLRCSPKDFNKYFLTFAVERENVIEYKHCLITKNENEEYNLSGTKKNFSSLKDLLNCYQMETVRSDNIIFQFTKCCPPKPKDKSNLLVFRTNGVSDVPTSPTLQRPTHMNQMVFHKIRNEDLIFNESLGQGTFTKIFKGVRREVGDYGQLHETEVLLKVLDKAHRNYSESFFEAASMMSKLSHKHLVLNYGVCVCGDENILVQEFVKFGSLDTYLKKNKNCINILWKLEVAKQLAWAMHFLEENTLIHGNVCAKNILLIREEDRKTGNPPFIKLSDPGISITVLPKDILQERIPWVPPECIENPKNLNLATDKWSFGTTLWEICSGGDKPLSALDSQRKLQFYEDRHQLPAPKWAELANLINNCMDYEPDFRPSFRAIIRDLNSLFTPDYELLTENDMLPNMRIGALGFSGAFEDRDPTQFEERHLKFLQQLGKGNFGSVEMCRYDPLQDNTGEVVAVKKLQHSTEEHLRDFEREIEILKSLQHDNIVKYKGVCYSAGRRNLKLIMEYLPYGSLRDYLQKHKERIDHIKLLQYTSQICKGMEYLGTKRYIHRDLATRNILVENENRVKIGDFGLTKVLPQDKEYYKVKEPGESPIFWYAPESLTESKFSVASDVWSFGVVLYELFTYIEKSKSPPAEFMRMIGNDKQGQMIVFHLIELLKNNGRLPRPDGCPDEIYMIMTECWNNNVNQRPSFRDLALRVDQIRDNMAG
# [15] = molecular target: Tyrosine-protein kinase JAK2 (Homo sapiens) (UniProt O60674); details: at 1 µM
# [16] = molecular target: T2, Tyrosine-protein kinase JAK3 (Homo sapiens) (UniProt P52333); details: at 0.1 µM
# T2 sequence (whole entry): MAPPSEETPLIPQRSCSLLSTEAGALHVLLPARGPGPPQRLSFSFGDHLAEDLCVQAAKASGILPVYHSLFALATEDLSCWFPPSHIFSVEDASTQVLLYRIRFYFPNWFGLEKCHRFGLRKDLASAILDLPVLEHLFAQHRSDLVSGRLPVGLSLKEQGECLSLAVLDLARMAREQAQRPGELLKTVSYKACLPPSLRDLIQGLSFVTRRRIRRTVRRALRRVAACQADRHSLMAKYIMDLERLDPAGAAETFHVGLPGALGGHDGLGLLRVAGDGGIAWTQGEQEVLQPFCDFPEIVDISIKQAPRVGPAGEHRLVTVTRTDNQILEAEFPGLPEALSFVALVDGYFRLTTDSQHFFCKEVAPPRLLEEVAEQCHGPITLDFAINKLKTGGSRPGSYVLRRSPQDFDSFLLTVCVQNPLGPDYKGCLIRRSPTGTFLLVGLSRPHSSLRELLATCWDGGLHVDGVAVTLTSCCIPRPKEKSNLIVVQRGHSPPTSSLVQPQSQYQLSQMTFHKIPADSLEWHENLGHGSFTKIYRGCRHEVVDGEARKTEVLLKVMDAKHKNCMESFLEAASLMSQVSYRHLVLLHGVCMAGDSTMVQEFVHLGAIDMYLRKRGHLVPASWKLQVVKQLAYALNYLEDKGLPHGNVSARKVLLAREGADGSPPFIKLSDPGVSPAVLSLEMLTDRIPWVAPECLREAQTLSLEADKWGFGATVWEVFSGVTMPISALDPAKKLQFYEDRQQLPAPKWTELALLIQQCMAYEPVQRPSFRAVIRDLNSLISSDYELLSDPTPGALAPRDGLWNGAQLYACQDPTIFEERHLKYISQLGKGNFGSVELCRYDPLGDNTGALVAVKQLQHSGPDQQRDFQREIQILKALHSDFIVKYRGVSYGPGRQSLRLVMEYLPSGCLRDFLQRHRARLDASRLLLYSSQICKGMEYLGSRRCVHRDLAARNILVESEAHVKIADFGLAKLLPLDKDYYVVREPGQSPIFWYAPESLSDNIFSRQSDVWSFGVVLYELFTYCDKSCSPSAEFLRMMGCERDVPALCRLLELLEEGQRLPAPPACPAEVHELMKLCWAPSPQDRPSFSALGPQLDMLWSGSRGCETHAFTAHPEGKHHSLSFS
# [17] = molecular target: T2, Tyrosine-protein kinase JAK3 (Homo sapiens); details: at 1 µM
# [18] = molecular target: Vascular endothelial growth factor receptor 2 (Homo sapiens) (UniProt P35968); details: at 0.1 µM
# Sequence of Vascular endothelial growth factor receptor 2 (Homo sapiens) (P35968 whole entry): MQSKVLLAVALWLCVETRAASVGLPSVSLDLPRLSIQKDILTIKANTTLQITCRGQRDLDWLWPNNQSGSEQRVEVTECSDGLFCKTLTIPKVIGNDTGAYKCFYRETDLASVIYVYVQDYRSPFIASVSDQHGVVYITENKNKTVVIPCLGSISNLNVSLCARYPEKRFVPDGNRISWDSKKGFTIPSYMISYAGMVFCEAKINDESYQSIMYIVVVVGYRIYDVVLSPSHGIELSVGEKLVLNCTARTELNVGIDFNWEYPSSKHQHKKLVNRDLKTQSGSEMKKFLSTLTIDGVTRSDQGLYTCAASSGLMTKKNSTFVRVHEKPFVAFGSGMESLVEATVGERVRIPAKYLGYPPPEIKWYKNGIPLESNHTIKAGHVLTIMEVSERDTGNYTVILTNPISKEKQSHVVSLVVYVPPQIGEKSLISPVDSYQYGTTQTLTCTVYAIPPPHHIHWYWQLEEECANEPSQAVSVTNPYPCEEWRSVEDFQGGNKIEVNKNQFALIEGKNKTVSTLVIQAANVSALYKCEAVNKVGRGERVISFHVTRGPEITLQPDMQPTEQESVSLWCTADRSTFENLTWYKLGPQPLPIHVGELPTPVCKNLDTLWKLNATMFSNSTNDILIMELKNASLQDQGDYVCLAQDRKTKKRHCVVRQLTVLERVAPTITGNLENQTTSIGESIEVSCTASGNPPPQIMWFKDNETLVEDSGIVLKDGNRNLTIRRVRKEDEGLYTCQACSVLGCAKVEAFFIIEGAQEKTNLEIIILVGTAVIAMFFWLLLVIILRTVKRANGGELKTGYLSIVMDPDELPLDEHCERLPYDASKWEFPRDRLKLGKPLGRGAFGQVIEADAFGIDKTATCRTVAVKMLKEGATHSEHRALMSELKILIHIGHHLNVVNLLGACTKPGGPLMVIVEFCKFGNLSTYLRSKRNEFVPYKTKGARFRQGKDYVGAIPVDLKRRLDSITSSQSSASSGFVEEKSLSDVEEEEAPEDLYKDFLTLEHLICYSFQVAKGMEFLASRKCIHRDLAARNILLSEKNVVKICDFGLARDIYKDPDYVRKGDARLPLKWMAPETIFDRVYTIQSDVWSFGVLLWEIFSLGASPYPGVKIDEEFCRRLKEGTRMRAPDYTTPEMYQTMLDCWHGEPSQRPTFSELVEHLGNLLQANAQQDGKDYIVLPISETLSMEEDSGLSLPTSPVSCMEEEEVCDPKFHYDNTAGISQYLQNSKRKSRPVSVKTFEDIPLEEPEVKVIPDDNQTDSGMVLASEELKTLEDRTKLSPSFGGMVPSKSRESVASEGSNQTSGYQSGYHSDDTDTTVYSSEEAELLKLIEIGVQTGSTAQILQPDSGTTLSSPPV
# [19] = molecular target: Vascular endothelial growth factor receptor 2 (Homo sapiens) (UniProt P35968); details: at 1 µM
# [20] = molecular target: Mast/stem cell growth factor receptor Kit (Homo sapiens) (UniProt P10721); details: at 0.1 µM;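 further: values are mean inhibition of KIT, from the GSK PKIS dataset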
# Sequence of Tyrosine-protein kinase HCK (Homo sapiens) (P08631 2-526 limits assumed): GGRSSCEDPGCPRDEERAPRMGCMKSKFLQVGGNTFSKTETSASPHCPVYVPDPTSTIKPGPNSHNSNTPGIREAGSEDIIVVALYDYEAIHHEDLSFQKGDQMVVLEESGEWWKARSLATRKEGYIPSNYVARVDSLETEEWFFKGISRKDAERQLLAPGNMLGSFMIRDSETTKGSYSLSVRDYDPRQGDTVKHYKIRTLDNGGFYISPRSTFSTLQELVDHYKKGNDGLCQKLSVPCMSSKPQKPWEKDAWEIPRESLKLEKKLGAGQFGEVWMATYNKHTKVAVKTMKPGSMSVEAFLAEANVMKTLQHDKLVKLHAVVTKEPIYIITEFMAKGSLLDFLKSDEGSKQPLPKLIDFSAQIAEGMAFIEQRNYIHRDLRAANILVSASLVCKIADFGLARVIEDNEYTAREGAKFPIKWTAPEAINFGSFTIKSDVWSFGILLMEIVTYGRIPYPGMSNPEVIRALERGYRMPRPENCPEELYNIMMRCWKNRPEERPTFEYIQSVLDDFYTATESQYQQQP
# Sequence of Insulin-like growth factor 1 receptor (Homo sapiens) (P08069 31-736 limits assumed): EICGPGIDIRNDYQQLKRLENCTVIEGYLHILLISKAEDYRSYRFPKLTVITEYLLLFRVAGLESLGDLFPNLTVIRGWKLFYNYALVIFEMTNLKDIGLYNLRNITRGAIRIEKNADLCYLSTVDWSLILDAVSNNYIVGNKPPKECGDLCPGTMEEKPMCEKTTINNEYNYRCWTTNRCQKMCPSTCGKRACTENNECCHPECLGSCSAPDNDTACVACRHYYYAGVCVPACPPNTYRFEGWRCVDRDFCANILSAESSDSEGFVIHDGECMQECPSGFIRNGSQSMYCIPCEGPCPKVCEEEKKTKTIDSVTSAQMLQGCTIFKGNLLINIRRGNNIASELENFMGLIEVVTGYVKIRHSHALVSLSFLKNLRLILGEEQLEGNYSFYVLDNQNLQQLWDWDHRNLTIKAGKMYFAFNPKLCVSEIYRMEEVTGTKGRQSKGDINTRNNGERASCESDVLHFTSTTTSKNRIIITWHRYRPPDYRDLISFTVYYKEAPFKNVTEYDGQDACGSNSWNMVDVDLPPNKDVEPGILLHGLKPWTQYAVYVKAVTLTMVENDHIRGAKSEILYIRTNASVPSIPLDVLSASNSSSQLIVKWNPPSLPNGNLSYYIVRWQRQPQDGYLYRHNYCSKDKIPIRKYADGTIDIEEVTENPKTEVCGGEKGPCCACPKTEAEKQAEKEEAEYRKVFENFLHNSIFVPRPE
# Sequence of Insulin-like growth factor 1 receptor (Homo sapiens) (P08069 741-1367 limits assumed): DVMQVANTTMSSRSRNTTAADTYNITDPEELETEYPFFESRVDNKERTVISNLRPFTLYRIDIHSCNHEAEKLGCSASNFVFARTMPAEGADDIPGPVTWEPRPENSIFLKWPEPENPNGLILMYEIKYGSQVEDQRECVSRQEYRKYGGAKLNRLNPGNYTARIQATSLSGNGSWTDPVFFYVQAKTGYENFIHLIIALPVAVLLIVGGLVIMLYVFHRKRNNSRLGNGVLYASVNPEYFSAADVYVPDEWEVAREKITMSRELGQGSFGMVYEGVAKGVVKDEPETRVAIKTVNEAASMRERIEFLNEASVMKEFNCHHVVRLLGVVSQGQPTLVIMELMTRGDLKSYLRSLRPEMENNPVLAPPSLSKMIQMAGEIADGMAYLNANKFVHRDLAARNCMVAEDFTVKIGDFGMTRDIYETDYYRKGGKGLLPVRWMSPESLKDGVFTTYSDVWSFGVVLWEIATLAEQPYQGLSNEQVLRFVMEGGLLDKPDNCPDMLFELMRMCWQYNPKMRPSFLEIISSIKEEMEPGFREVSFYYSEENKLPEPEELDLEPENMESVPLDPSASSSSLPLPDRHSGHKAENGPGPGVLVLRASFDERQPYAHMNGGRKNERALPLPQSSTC
# Sequence of Tyrosine-protein kinase Fyn (Homo sapiens) (P06241 2-537 limits assumed): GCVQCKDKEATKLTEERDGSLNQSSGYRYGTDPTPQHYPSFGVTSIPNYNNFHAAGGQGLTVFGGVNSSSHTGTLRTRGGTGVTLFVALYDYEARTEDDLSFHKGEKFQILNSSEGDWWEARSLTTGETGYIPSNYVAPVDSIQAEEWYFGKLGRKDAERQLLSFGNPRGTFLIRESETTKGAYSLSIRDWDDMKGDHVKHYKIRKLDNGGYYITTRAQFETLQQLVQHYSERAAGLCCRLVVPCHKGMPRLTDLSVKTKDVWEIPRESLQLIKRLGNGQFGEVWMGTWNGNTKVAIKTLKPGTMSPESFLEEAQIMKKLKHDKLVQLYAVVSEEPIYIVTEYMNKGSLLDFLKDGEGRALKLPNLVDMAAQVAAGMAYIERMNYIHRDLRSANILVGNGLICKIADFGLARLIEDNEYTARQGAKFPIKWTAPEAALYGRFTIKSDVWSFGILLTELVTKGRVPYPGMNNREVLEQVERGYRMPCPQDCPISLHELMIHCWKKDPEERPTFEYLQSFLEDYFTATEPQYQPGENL
Structure (SMILES),inhibition [1],inhibition [2],inhibition [3],inhibition [4],inhibition [5],inhibition [6],inhibition [7],inhibition [8],inhibition [9],inhibition [10],inhibition [11],inhibition [12],inhibition [13],inhibition [14],inhibition [15],inhibition [16],inhibition [17],inhibition [18],inhibition [19],inhibition [20]
NS(=O)(=O)c1ccc(N/N=C2\C(=O)Nc3ccc(C(=O)NCCc4c[nH]cn4)cc32)cc1,17.2%,9.6%,25%,5.24%,17.3%,6.5%,32%,6.49%,2.5%,1.78%,3.56%,5.75%,0.16%,2.27%,2.46%,0.03%,3.43%,12.9%,43.3%,5.68%
Cc1cc(O)cc(C)c1/C=C/c1cncc(-c2nn[nH]n2)c1,52.3%,20.6%,74.9%,-3.59%,-2.05%,7.59%,8.18%,2.98%,2.21%,-2.15%,-1.93%,1.7%,4.82%,1.66%,2.27%,-4.63%,-3.88%,4.58%,10.2%,11.9%
COc1cccc(-n2ncc3c(N/N=C/c4cccc(F)c4)ncnc32)c1,31.5%,5.13%,20.8%,-6.82%,-4.04%,6.33%,5.41%,0.81%,0.48%,-3.25%,-2.13%,2.37%,2.01%,1.22%,1.44%,-4.29%,0.79%,10.1%,34.1%,3.25%
Nc1nc(-c2ccccn2)c(-c2ccc3ncccc3n2)s1,-0.24%,2.25%,6.89%,3.05%,3.2%,2.46%,1.2%,2.58%,2.92%,1.05%,2.48%,0.52%,4.22%,-0.07%,2%,-1.07%,-0.57%,3.52%,8.02%,3.79%
COc1ccccc1Nc1ncc(-c2ccccc2)o1,8.38%,9.81%,13.3%,-0.7%,1.64%,1.17%,3.48%,3.09%,3.73%,0.73%,3.07%,4.14%,5.2%,0.56%,-0.51%,-3.6%,-1.96%,10.6%,19.2%,78.2%
CCn1c(-c2nonc2N)nc2cncc(C(=O)N3CC[C@H](N)C3)c21,2.85%,6.43%,9.69%,4.59%,6%,4.27%,6.06%,0.81%,1.96%,0.55%,1.18%,-1.1%,22.4%,0.61%,1.25%,-0.95%,-0.29%,7.05%,15.8%,5.39%
COc1cc2ncn(-c3cc(O[C@@H](C)c4ccccc4Cl)c(C(N)=O)s3)c2cc1OC,27.5%,10.8%,43.3%,-0.08%,2.3%,1.26%,3.04%,3.27%,3.99%,0.13%,3.19%,0.34%,3.27%,2.38%,1.08%,-3.05%,1.97%,18%,67.7%,4.65%
O=C1NC(=O)C(c2cccc(Cl)c2)=C1Nc1ccc(O)c(Cl)c1,2.24%,1.14%,3.34%,-1.68%,2.43%,4.11%,6.7%,1.1%,0.03%,0.25%,1.28%,2.54%,7.81%,0.65%,2.24%,3.49%,51.4%,3.41%,20.1%,-3.91%
CCCN1CCC=C(c2ccc(Nc3nc(Nc4ccccc4C(N)=O)c4cc[nH]c4n3)c(C)c2)C1,7.24%,7.82%,16.3%,97.6%,99.2%,84%,90.1%,23.2%,70.8%,1.99%,7.61%,2.14%,3.46%,2.19%,2.74%,-1.04%,0.49%,0.98%,17.7%,4.24%
c1cnn2ncc(-c3ccnc(Nc4ccc5c(c4)OCCO5)n3)c2c1,8.63%,6.09%,16.8%,15%,56.6%,12.7%,58.5%,5.36%,15.2%,1.86%,5.82%,8.27%,19.7%,2.1%,20.6%,1.94%,46%,9.54%,37.4%,95%
COc1cc2c(cc1Nc1nc(N3CCc4ccccc43)c3cc[nH]c3n1)N(C(=O)CN(C)C)CC2,1.51%,5.42%,10%,103%,98.4%,93%,91%,72.3%,90.3%,0.83%,1.52%,-0.01%,-3.36%,1.69%,0.18%,0.19%,0.18%,1.11%,0.21%,3.11%
CCn1c(-c2nonc2N)nc2c(C#CC(C)(C)O)nc(OC[C@@H](N)c3ccccc3)cc21,2.07%,5.84%,11.9%,1.67%,1.05%,-0.22%,-0.5%,0.45%,1.06%,0.21%,0.95%,-3.77%,2.1%,0.33%,6.32%,1.24%,4.39%,35.1%,71.2%,-1.3%
CC1=C(C(=O)Nc2ccc3[nH]ncc3c2)C(c2ccc(F)cc2)NC(=O)N1 (stereo not given),4.69%,3.04%,2.81%,9.13%,8.59%,4.97%,4.22%,0.88%,0.72%,0.65%,1.33%,14.4%,70.3%,2.59%,35.1%,1.07%,30.8%,4.24%,12.3%,5.14%
O=C1NC(=O)C(c2ccccc2Cl)=C1Nc1cccc(O)c1,2.43%,3.62%,5.29%,3.77%,2.85%,0.88%,4.12%,7.16%,2.14%,1.12%,2.08%,3.43%,0.51%,2.97%,4.56%,0.39%,21.8%,4.45%,6.91%,0.48%
O=C1NC(=O)C(c2ccc(Cl)cc2)=C1Nc1ccc(Cl)c(C(=O)O)c1,0.57%,0.67%,3.62%,0.06%,-0.55%,2.24%,2.54%,-0.43%,-1.7%,-0.06%,0.04%,-3.25%,-7.51%,-0.25%,-0.22%,0.01%,2.64%,4.84%,9.16%,-0.92%
O=C1NC(=O)C(N2CCc3ccccc32)=C1c1ccc(Cl)cc1,4.67%,8.78%,12.7%,2.02%,2.75%,6.09%,5.24%,2.18%,2.1%,1.5%,2.44%,1.13%,0.25%,1.54%,2.81%,-1.28%,1.36%,12.4%,14.6%,6.61%
CS(=O)(=O)CCNCc1ccc(-c2ccc3ncnc(Nc4ccc(OCc5ccccc5)c(Cl)c4)c3c2)o1,9.03%,1.16%,5.85%,5.19%,-0.77%,1.79%,1.45%,-1.48%,-1.47%,-0.01%,1.43%,-0.15%,1.78%,-0.29%,1.05%,0.91%,2.44%,6.23%,14.2%,2.73%

# Source: ChEMBL document CHEMBL1961873, “Compounds: GSK PKIS; Assays: Nanosyn kinase panel” (2012)
